Experimental data taken from paper PMC11062922 (Nature Chemical Biology, 2023).
Where two headings read alike, the source gives them in different places.

Key:
Parameters in all cases: species or system human, MV4-11 + K-562 + COLO205 + SK-N-BE2 + OVCAR-8
PRKCD = conditions: read-out: apparent Kd, compound concentrations: 100 nM and 1000 nM (sheet 'Samples'), n = 1
BMPR2 = conditions: read-out: apparent Kd, compound concentrations: 100 nM and 1000 nM (sheet 'Samples'), n = 1
MDN1 = conditions: read-out: apparent Kd, n = 1
MTHFD1 = conditions: read-out: apparent Kd, n = 1
IRAK4 = conditions: read-out: apparent Kd, compound concentrations: 100 nM and 1000 nM (sheet 'Samples'), n = 1
NME2;NME2P1 = conditions: read-out: apparent Kd, n = 1
SMC4 = conditions: read-out: apparent Kd, n = 1
PIM1 = conditions: read-out: apparent Kd, compound concentrations: 100 nM and 1000 nM (sheet 'Samples'), n = 1
STK11 = conditions: read-out: apparent Kd, n = 1
MAP3K4 = conditions: read-out: apparent Kd, n = 1
MET = conditions: read-out: apparent Kd, n = 1
VDAC3 = conditions: read-out: apparent Kd, n = 1
CDK9 = conditions: read-out: apparent Kd; compound concentrations:100 nM and 1000 nM (sheet 'Samples'); n = 1
ADK = conditions: read-out: apparent Kd, n = 1
ACLY = conditions: read-out: apparent Kd, compound concentrations: 100 nM and 1000 nM (sheet 'Samples'), n = 1
PLK1 = conditions: read-out: apparent Kd, n = 1
PRKD1 = conditions: read-out: apparent Kd, n = 1
CIT = conditions: read-out: apparent Kd, n = 1
TTK = conditions: read-out: apparent Kd, compound concentrations: 100 nM and 1000 nM (sheet 'Samples'), n = 1
CAMK2B = conditions: read-out: apparent Kd, n = 1
[1] = compound concentrations:100 nM and 1000 nM (sheet 'Samples')

Cn1cc(C2=C(c3cn(CCCO)c4ccccc34)C(=O)NC2=O)c2ccccc21 [RO0317377-000]
potency estimated from few doses (PRKCD; CATDS: 9.7795114941797295E-2): 2020 nM

COc1cc(Nc2ccnc3cc(-c4ccncc4)ccc23)cc(OC)c1OC.Cl [GW494610A]
potency estimated from few doses (BMPR2; CATDS: 2.09550401545208E-2): 2200 nM

CCn1cc(-c2ccnc3[nH]c(-c4cccc(CN(C)C)c4)cc23)c(-c2ccc(NC(=O)N(C)C)cc2)n1 [GSK1070916]
potency estimated from few doses (MDN1; [1]): 2000 nM

O=C1N=C(NCCc2ccccn2)S/C1=C\c1ccc2ncccc2c1 [RO4508346-000]
potency estimated from few doses (MTHFD1; compound concentrations: 100 nM and 1000 nM (sheet 'Samples'), CATDS: 6.5916651027534801E-2): 1980 nM

Cl.O=C1N=C(NCc2ccccn2)S/C1=C\c1ccc2ncccc2c1 [RO4874953-001]
potency estimated from few doses (IRAK4; CATDS: 7.1454413714057002E-2): 1930 nM

Nc1nc(-c2ccc3c(N)n[nH]c3c2)cc(N2CCCCC2)n1 [GSK2228768A]
potency estimated from few doses (NME2;NME2P1; [1]): 1380 nM
potency estimated from few doses (SMC4; [1]): 2040 nM

O=C1N=C(NCc2cccs2)SC1Cc1ccc2ncccc2c1 (centres unmarked) [RO4629078-000]
potency estimated from few doses (PRKCD; CATDS: 8.2287657459755997E-3): 1170 nM

COc1ccc(Nc2nccc(N3CCC(NC(=O)Nc4ccc5c(c4)OCO5)C3)n2)cc1 (centres unmarked) [GSK1379745A]
potency estimated from few doses (MDN1; compound concentrations: 100 nM and 1000 nM (sheet 'Samples'), CATDS: 4.1972847016179399E-2): 1360 nM
potency estimated from few doses (PIM1; CATDS: 4.3475641275587597E-2): 1260 nM

NC(=O)c1cccc(Nc2nccc(Nc3cccc4[nH]ncc34)n2)c1 [GW782612X]
potency estimated from few doses (STK11; compound concentrations: 100 nM and 1000 nM (sheet 'Samples'), CATDS: 6.0653418391634698E-2): 342 nM

CCN(CC)CCOc1ccc(Nc2ncc3cc(-c4c(Cl)cccc4Cl)c(=O)n(C)c3n2)cc1 [SB-601273]
potency estimated from few doses (MAP3K4; [1]): 640 nM

CS(=O)(=O)Cc1ccc(Nc2nccc(-c3c(-c4cccc(NC(=O)C5CCCCC5)c4)nn4ncccc34)n2)cc1 [GSK350559A]
potency estimated from few doses (MET; [1]): 1780 nM
potency estimated from few doses (VDAC3; [1]): 2030 nM

O=S(=O)(CCOCc1ccc(-c2ccc3ncnc(Nc4ccc(OCc5cccc(F)c5)c(Cl)c4)c3c2)o1)c1ccccc1 [GW615311X]
potency estimated from few doses (PIM1; CATDS: 3.06146278904708E-2): 1120 nM

CN1CCN(Cc2ccc(NC(=O)Nc3ccc(N(C)c4ccnc(Nc5ccc(CS(C)(=O)=O)cc5)n4)cc3)cc2)CC1.Cl [GW827654A]
potency estimated from few doses (MAP3K4; compound concentrations: 100 nM and 1000 nM (sheet 'Samples'), CATDS: 3.4818891633212903E-2): 1770 nM
potency estimated from few doses (MET; compound concentrations: 100 nM and 1000 nM (sheet 'Samples'), CATDS: 3.7030406739302302E-2): 1380 nM

N#Cc1cccc(Nc2nccc(-c3cnn4ncccc34)n2)c1 [GW778894X]
potency estimated from few doses (CDK9): 3.72 nM

COc1cc2ncn(-c3cc(OCc4cccs4)c(C(N)=O)s3)c2cc1OC [GSK312948A]
potency estimated from few doses (ADK; [1]): 863 nM

N#Cc1cnc2cc(-c3cnc(CNCCN4CCOCC4)s3)ccc2c1Nc1ccc(Oc2ccccc2)cc1 [GW664114X]
potency estimated from few doses (MAP3K4; compound concentrations: 100 nM and 1000 nM (sheet 'Samples'), CATDS: 5.1499823560292202E-2): 914 nM

CC(=O)N1CCN(c2ccc(Nc3nccc(-c4sc(C(C)C)nc4-c4cccc(NS(=O)(=O)c5cccc(Cl)c5)c4)n3)cn2)CC1 [GSK1660437A]
potency estimated from few doses (ACLY; CATDS: 3.7699367281675798E-2): 1770 nM

COc1cc2ncn(-c3cc(OCc4ccncc4)c(C(N)=O)s3)c2cc1OC [GSK336313A]
potency estimated from few doses (PLK1; [1]): 686 nM

CNC(=O)c1ccccc1Nc1nc(Nc2cccc(CS(C)(=O)=O)c2)ncc1C.O=CO [GSK1520489A]
potency estimated from few doses (BMPR2; CATDS: 1.16298732818768E-2): 672 nM
potency estimated from few doses (IRAK4; CATDS: 9.4049632429945695E-3): 1870 nM
potency estimated from few doses (MET; compound concentrations: 100 nM and 1000 nM (sheet 'Samples'), CATDS: 7.7828561887260297E-2): 12.2 nM

CC(C)c1nc(-c2ccc(F)c(NS(=O)(=O)c3c(F)cccc3F)c2)c(-c2ccnc(Nc3ccc(N4CCOCC4)nc3)n2)s1 [GSK1804250A]
potency estimated from few doses (PRKD1; [1]): 1140 nM

Nc1nc(N)c2nc(-c3ccccc3)[nH]c2n1 [SKF-12778]
potency estimated from few doses (STK11; [1]): 1740 nM

CNc1nccc(-c2c(-c3ccc(F)cc3)ncn2C2CCN(C)CC2)n1 [SB-222903]
potency estimated from few doses (CIT; [1]): 670 nM

CC(=O)c1c(-c2ccncc2)[nH]c(-c2ccncc2)c1C [GW493036X]
potency estimated from few doses (ADK; [1]): 1760 nM
potency estimated from few doses (CDK9): 154 nM
potency estimated from few doses (CIT; [1]): 173 nM

COc1cccc(-c2c[nH]c3c(N/N=C/c4ccncc4)ncnc23)c1 [GW814408X]
potency estimated from few doses (STK11; [1]): 1900 nM

COc1ccc(Nc2nccc(N3CCC(NC(=O)Nc4cccc(OC)c4)C3)n2)cc1 (centres unmarked) [GSK1379742A]
potency estimated from few doses (ADK; compound concentrations: 100 nM and 1000 nM (sheet 'Samples'), CATDS: 0.15674492121070999): 1070 nM

Clc1ccc(-c2nn3ncccc3c2-c2ccnc(Nc3ccccc3)n2)cc1 [GW829055X]
potency estimated from few doses (VDAC3; compound concentrations: 100 nM and 1000 nM (sheet 'Samples'), CATDS: 4.3121960870331599E-2): 997 nM

Fc1cccc(COc2ccc(Nc3ncncc3C#Cc3ccccc3)cc2Cl)c1 [GW651576X]
potency estimated from few doses (TTK; CATDS: 4.4346947520248398E-2): 2370 nM

Cc1ccc(NC(=O)Nc2ccccc2)cc1-c1ccc(C(=O)Nc2ccncc2)cc1 [GSK1398471A]
potency estimated from few doses (PRKD1; compound concentrations: 100 nM and 1000 nM (sheet 'Samples'), CATDS: 0.105821439316495): 1680 nM

O=C1NC(=O)C(c2cccc(Cl)c2)=C1Nc1ccc(O)c(Cl)c1 [SB-409514]
potency estimated from few doses (ACLY; CATDS: 0.38429140901440101): 1000 nM
potency estimated from few doses (SMC4; compound concentrations: 100 nM and 1000 nM (sheet 'Samples'), CATDS: 0.290936381936651): 1760 nM

COc1cc(N2CCN(C(C)C)CC2)ccc1Nc1nc(Nc2cccc(F)c2C(=O)O)c2cc[nH]c2n1 [GSK1819799A]
potency estimated from few doses (ACLY; CATDS: 4.2702759645578299E-2): 2000 nM
potency estimated from few doses (PIM1; CATDS: 4.9008652633002601E-2): 1330 nM
potency estimated from few doses (TTK; CATDS: 6.5910432506735395E-2): 662 nM

Cn1cc(C2=C(c3cccc([N+](=O)[O-])c3)C(=O)NC2=O)c2ccccc21 [RO0317474-000]
potency estimated from few doses (CAMK2B; compound concentrations: 100 nM and 1000 nM (sheet 'Samples'), CATDS: 0.20512519327704001): 717 nM

COc1cccc(C2=C(c3cn(C)c4c(C)cccc34)C(=O)NC2=O)c1 [RO3301012-000]
potency estimated from few doses (CAMK2B; compound concentrations: 100 nM and 1000 nM (sheet 'Samples'), CATDS: 0.15582522082394101): 642 nM

COc1ccc(C2=C(c3cn(C)c4ccccc34)C(=O)NC2=O)cc1OC [RO3206363-000]
potency estimated from few doses (PRKD1; compound concentrations: 100 nM and 1000 nM (sheet 'Samples'), CATDS: 5.5883212244700199E-2): 347 nM

COc1ccc(-c2nn3ncccc3c2-c2ccnc(Nc3ccc4c(c3)OCCO4)n2)cc1 [GW827106X]
potency estimated from few doses (TTK; CATDS: 4.8165403785390797E-2): 1630 nM

Cc1[nH]nc2c1N=C(c1ccccc1Cl)c1cc([N+](=O)[O-])ccc1N2 [RO0274406-000]
potency estimated from few doses (NME2;NME2P1; compound concentrations: 100 nM and 1000 nM (sheet 'Samples'), CATDS: 6.5363052061215496E-2): 1680 nM

Fc1ccc(-c2ncn(C3CCNCC3)c2-c2ccnc(Oc3ccc4c(c3)OCO4)n2)cc1 [SB-250715]
potency estimated from few doses (VDAC3; [1]): 834 nM

COc1cc(F)c(F)c(F)c1C(=O)c1cnc(NC2CCN(S(C)(=O)=O)CC2)nc1N [RO4600703-000]
potency estimated from few doses (CDK9): 349 nM
potency estimated from few doses (MTHFD1; [1]): 1300 nM

Cl.Oc1ccc2ncnc(Nc3ccc(OCc4ccccc4)cc3)c2c1 [GI262866A]
potency estimated from few doses (CAMK2B; [1]): 391 nM

NC(=O)c1sc(-n2cnc3ccc(C(F)(F)F)cc32)cc1OCc1ccccc1Br [GW853606X]
potency estimated from few doses (PLK1; compound concentrations: 100 nM and 1000 nM (sheet 'Samples'), CATDS: 0.32728933930944998): 1020 nM

COc1cc2ncn(-c3cc(OCc4sccc4Cl)c(C(N)=O)s3)c2cc1OC [GSK448459A]
potency estimated from few doses (PLK1; [1]): 81.2 nM

Nc1nccc(-c2c(-c3ccc(F)cc3)ncn2C2CCC(O)CC2)n1 (centres unmarked) [SB-223133]
potency estimated from few doses (CIT; compound concentrations: 100 nM and 1000 nM (sheet 'Samples'), CATDS: 4.5392232292010899E-2): 140 nM
